Assay outcomes: PubChem BioAssay, National Center for Advancing Translational Sciences (NCATS)
ELG1 genotox: genotoxicity induction in ELG1-luciferase HEK293T cells | hit rate 1.3% among 330,000 | HEK293T ELG1-luciferase reporter, luminescence, 16 h | Potency, µM (series often up to 46 µM), without a hit: at the highest dose activity change, positive = activation, actives largely listed as activators; note: % of control where 0% means no effect; nearly all actives have a fitted effect of over 60% in size
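Step 1: seed 2,000 HEK293T ELG1-luciferase cells per well. Step 2: add compound or DMSO, incubate 16 hr at 37 °C. Step 3: ONE-Glo, 30 min at room temperature, read luminescence.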
SMN2 splice up: SMN2 splice variant enhancement; HEK293 SMN2-luciferase splicing reporter, luminescence, 30-36 h; Potency, µM (doses to about 46.1 µM), without a hit: at the top dose activity change, positive = activation, most hits filed as activators; hit rate 2.8% among 210,000; AID 1458; note: % of control where 0% means no effect; nearly all actives have a fitted effect of over 55% in size
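HEK293 cells carry an SMN2 minigene-luciferase reporter in which exon 7 inclusion puts luciferase in frame. Cells were seeded at 2000 cells/well, attached for 10-12 hours, then exposed to compounds for 30-36 hours at 37C before ONE-Glo luminescence.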
ELG1 DNA repair: inhibitors of ELG1-dependent DNA repair in HEK293T cells; HEK293T ELG1-luciferase reporter, luminescence, 16 h; DNA damage induced by 5-fluorouridine; Potency, µM (top dose mostly 46.1 µM), for inactives: top-dose activity change, negative = inhibition, most hits filed as inhibitors; hit rate 2.3% among 330,000; AID 504467; note: % is set by controls: 0 for no effect and ±100 for the full control effect; nearly all actives have a fitted effect of over 55% in size
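Quantitative HTS, concentration-response format. 2,000 cells/well co-treated with 5-fluorouridine and compound, 16 hr in 5% CO2 at 37 °C; ONE-Glo luminescence read after 30 min.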
NPC1 prom act: activators of NPC1 promoter. Huh7 NPC1 promoter luciferase reporter, 24 h. Potency, µM (highest dose often 9.22 µM), inactives show top-dose activation, usual class: activators. hit rate 2.4% among 320,000. AID 485313; note: % of control where 0% means no effect; nearly all actives have a fitted effect of over 60% in size
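Stable NPC1-promoter luciferase Huh7 line; cpd (DMSO) 24 h, 37 °C, 5% CO2; Amplite luciferase reagent 10 min RT; luminescence readout. qHTS format.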
Rab9 promoter act: Rab9 promoter activation; hit rate 2.8% among 320,000; Huh7 Rab9 promoter-luciferase reporter, luminescence, 24 h; AID 485297; Potency, µM (doses to about 9.22 µM), for inactives: at the highest dose activation, negative = inhibition, actives largely listed as activators; note: % of control where 0% means no effect; nearly all actives have a fitted effect of over 60% in size
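Cell-based reporter: Huh7 stable for Rab9 promoter-driven luciferase, plated in reduced-serum medium with 10% FBS at 1500 cells/well, compound-treated 24 h at 37 °C, luminescence read after 10 min reagent.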
FLuc modulator: firefly luciferase modulation, counter-screen for miR-21 project. P08659. purified FLuc, Km substrates, luminescence inhibition. Potency, µM (top dose mostly 57.5 µM), for the others: at the top dose activity change, negative = inhibition, hits mostly inhibitors. hit rate 6.9% among 360,000;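 note: plate controls were vehicle for no effect and reference inhibitor for full effect; nearly all actives have a fitted effect of over 55% in size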
Target sequence (P08659 whole entry, looked up): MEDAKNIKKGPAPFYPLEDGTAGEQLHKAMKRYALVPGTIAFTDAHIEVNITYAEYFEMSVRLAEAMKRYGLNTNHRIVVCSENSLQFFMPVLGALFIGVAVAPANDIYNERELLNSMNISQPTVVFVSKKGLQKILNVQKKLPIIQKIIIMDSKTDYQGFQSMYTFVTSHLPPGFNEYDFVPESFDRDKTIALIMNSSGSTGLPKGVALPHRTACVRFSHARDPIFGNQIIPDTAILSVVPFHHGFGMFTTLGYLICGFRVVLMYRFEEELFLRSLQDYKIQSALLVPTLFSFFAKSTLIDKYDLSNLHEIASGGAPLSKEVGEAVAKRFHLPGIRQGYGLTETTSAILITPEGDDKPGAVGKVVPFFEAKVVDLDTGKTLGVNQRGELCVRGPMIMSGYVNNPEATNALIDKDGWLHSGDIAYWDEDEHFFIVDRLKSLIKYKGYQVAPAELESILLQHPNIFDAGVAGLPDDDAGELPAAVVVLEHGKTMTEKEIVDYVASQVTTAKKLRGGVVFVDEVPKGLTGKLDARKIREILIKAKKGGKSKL
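Biochemical qHTS of compounds, final roughly 60 µM downward over six points, against 10 nM purified firefly luciferase using Km concentrations of substrates (10 uM D-luciferin, 10 uM ATP) in Tris acetate pH 7.5 buffer; luminescence output.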
* hit, by the source's call; ? = inconclusive; nt = no result shown; [ ] = another dose, or the depositor's remark. Sampled rows, rich in hits. Any-hit rate of the full collection: about 9.3%. Calls come from the whole dose curve; as a rule, active = well fitted curve in the direction sought with a large enough effect; inconclusive = small, poorly fitted or top-dose-only effect, or another doubt; inactive = no such curve, though single readings can be large; an effect the other way counts as inactive or inconclusive. Potency is the fitted concentration of half-maximal effect.

SMILES	ELG1 genotox	SMN2 splice up	ELG1 DNA repair	NPC1 prom act	Rab9 promoter act	FLuc modulator
O=c1[nH]c(=O)n(-c2ccccc2F)c(O)c1/C=C1\C=Nc2ccccc21	14.4%	nt	3.4%	-1.4%	-9.1%	16.9µM*
c1ccc2c(CN3CCCCCC3)c[nH]c2c1	?	nt	?	25.4%	?	16.9µM*
Cc1ccc(N=Nc2cc(C)ccc2N)cc1	0.461µM*	nt	?	0.501µM*	0.316µM*	0.19µM*
CCC(C)NC(=O)CCC(=O)OC1O[C@H]2OC3(C)CC[C@H]4[C@H](C)CCC(C1C)C24OO3 (some centres not stated)	-7.6%	nt	?	-18.0%	-22.3%	-3.5%
CC(C)[C@@]1(NC(=O)[C@H]2CC3c4cccc5[nH]cc(c45)C[C@H]3N(C)C2)O[C@@]2(O)C3CCCN3C(=O)[C@@H](Cc3ccccc3)N2C1=O (some centres not stated)	nt	0.3%	nt	nt	nt	nt
O=C(Nc1ccc(Cl)cc1)OC1CN2CCC1CC2 (configuration not stated)	?	nt	?	?	?	15.1µM*
COc1cccc(CNC(=O)c2cccc(S(=O)(=O)N3CCN(C)CC3)c2)c1	-2.8%	nt	-6.3%	0.1%	2.6%	0.7%
CN1CCN(C(=O)COc2ccc(-c3nc4ccccc4s3)cc2)CC1	?	3.98µM*	?	0.631µM*	0.316µM*	0.151µM*
CCCCn1c(N)c(C(=O)NCc2cccs2)c2nc3ccccc3nc21	-3.1%	-9.8%	23.1µM*	-1.8%	-9.7%	3.4%
CNNC	nt	-6.6%	nt	nt	nt	nt
C=CC[C@@H](CC(=O)N(CCO)Cc1ccccc1)C(=O)NC[C@H](OC(=O)[C@@H](CC=C)CC(=O)OC(C)(C)C)c1ccccc1	-15.8%	nt	20.6µM*	nt	nt	nt
CCOP(=S)(OCC)N1CCOCCOCCN(P(=S)(OCC)OCC)CCOCCOCC1	-9.0%	-7.2%	-19.0%	-5.9%	-0.7%	-0.6%
N/C(=N\N=C/c1ccc(-c2ccc(O)c(C(=O)O)c2)o1)N[N+](=O)[O-]	1.5%	1.1%	-17.0%	-3.7%	5.9%	26.9µM*
N#Cc1cccc(NC(=O)c2sc3nc4c(cc3c2N)N2CCC4CC2)c1	nt	nt	nt	nt	nt	12µM*
Cc1ccc(N2C(=O)NC(=O)/C(=C\c3ccc([N+](=O)[O-])o3)C2=O)cc1	-1.7%	-0.6%	-11.1%	0.8%	-2.9%	26.9µM*
COc1cc(C=C2C(=O)NC(=O)NC2=O)ccc1OCc1ccc([N+](=O)[O-])cc1	20.6µM*	?	?	-6.7%	0.5%	9.53µM*
C#CCO	nt	-4.4%	nt	nt	nt	nt
CCC[CH2][Sn]([Cl])([Cl])[Cl]	nt	5.9%	nt	nt	nt	nt
O.O.[NH-]C1(C(=O)O)CCCC1.[NH-]C1(C(=O)O)CCCC1.[Ni+2]	nt	8.0%[9.22 µM]	nt	nt	nt	nt
Nc1c(C(=O)NCCc2ccccc2)c2nc3ccccc3nc2n1CCN1CCOCC1	-12.9%	-9.3%	?	-0.8%	-4.6%	-10.6%
S=C=NCc1ccccc1	nt	11.1%	nt	nt	nt	nt
NC(N)=NN=Cc1c(Cl)cccc1Cl	nt	-9.1%[20.6 µM]	nt	nt	nt	nt
Cc1ccc(NS(=O)(=O)c2ccc(OCC(=O)N3CCN(C)CC3)cc2)cc1	-0.9%	nt	3.5%	-2.5%	-0.5%	1.1%
Cc1ccc(NC(=O)c2cnc3sc(N4CCOCC4)nn3c2=O)cc1N(C)C	nt	-10.8%	nt	nt	nt	?
Cc1nc2ccc(NC(=O)c3ccc(Cl)s3)cc2s1	9.2µM*	14.1µM*	?	3.16µM*	1.58µM*	?
SMILES	ELG1 genotox	SMN2 splice up	ELG1 DNA repair	NPC1 prom act	Rab9 promoter act	FLuc modulator
CCC(=O)c1ccc(OC(=O)N(C)c2ccccc2)cc1	14.6µM*	11.2µM*	?	2.82µM*	2.24µM*	?
OC[C@H]1O[C@@H](n2cnc3cc(Cl)c(Cl)cc32)[C@H](O)[C@@H]1O	-33.0%	nt	8.91µM*	-1.3%	0.7%	2.7%
Clc1ccc(C(Cl)(Cl)Cl)cc1Cl	nt	-1.6%	nt	nt	nt	nt
CC(=O)O.CC(=O)O.[Cd]	nt	-81.7%	nt	nt	nt	nt
CN(C)c1ccc(NC(=O)c2sc3nc4c(cc3c2N)N2CCC4CC2)cc1	nt	0.1%	nt	nt	nt	-8.0%
CC(=O)Nc1nnc(SCC(=O)NCCOc2ccccc2)s1	-2.3%	7.6%	1.1%	5.0%	?	2.2%[2.3 µM]
Cc1ccc(NP(=O)(Oc2ccccc2F)Oc2ccccc2F)cc1C	-2.8%	-85.4%	?	-0.8%	-1.3%	5.6%
Cc1cc(=O)oc2cc(OCC(=O)N3C[C@H]4C[C@@H](C3)c3cccc(=O)n3C4)c(Cl)cc12	5.5%	nt	?	-4.2%	0.2%	2.0%
Cc1cc(/C=C2\C(=O)NC(=O)N(C)C2=O)c(C)n1-c1ccc2c(c1)OCO2	-5.1%	-14.7%	0.8%	-4.0%	-4.2%	1.35µM*
C[C@@H]1O[C@@H](O[C@H]2C[C@@H](O)[C@]3(CO)[C@@H]4C(CC[C@]3(O)C2)[C@@]2(O)CC[C@H]([C@@H]3COC(=O)C3)[C@@]2(C)C[C@H]4O)[C@H](O)[C@H](O)[C@H]1O (some centres not stated)	nt	nt	nt	-34.2%[46.1 µM]	-43.4%[46.1 µM]	nt
CC/C(=N\Nc1ccccc1)c1c(O)[nH]c(=O)[nH]c1=O	10.3%	nt	4.11µM*	0.9%	-2.4%	3.8%
Nc1ccccc1C(=O)OCC(=O)N1CCc2ccccc21	9.2µM*	35.0%	?	?	2.51µM*	9.53µM*
CCC12CCN(Cc3ccc(F)cc3)CC1Oc1c(O)cccc12 (configuration not stated)	nt	nt	nt	nt	nt	2.2%
CC(C)(C)c1ccc(C(=O)NC(=S)Nn2cnnc2)cc1	0.7%	nt	?	19.8%	23.5%	19µM*
CC(=O)OC1C[C@@]2(C)C(c3ccoc3)C[C@H]3O[C@@]32[C@@]2(C)C(=O)C(O)=C3C(C)(C)C(=O)C=C[C@]3(C)C12 (some centres not stated)	nt	-94.5%	nt	nt	nt	nt
CCCN1CCC[C@@H]2Cc3n[nH]cc3C[C@H]21	nt	-10.6%	nt	nt	nt	nt
CCN1C(=O)C(=Cc2ccc(C)s2)C(=O)N(CC)C1=S	?	20µM*	?	?	18.2%	?
N[C@@H](Cc1c[nH]c2cc([N+](=O)[O-])ccc12)C(=O)O	nt	-3.5%[9.22 µM]	nt	nt	nt	nt
O=c1c2ccccc2nc(/C=C/c2cccnc2)n1Cc1ccccc1	-5.0%	nt	?	-3.9%	-5.0%	26.9µM*
O=C(O)c1ccc(-n2c(O)c(/C=C3\C=Nc4ccccc43)c(=O)[nH]c2=O)cc1	0.4%	nt	-2.2%	2.1%	-4.5%	19µM*
COc1ccc(NC2CC(=O)N(C(C)C)C2=O)cc1 (configuration not stated)	4.11µM*	15.8µM*	?	?	3.16µM*	15.1µM*
CCCCCCn1c(=O)c(C(=O)Nc2nc(CC(=O)OCC)cs2)c(O)c2ccccc21	-6.8%	nt	1.64µM*	3.5%	-4.6%	1.0%
CC(=O)[O][Hg][c]1ccccc1	nt	-104.1%	nt	nt	nt	nt
Cc1onc(-c2ccccc2Cl)c1C(=O)OCC(=O)c1ccc2c(c1)OCCO2	-8.9%	13.1%	13µM*	7.1%	6.7%	4.78µM*
Clc1ccc2sc(C3CCNCC3)nc2c1	?	nt	?	?	?	23.9µM*
CCN(CC)c1ccccc1	1.6%	-9.7%	18.1%	10.4%	-0.1%	-1.3%
